About 83,000 compounds went through this panel and 20% of them were active in at least one assay; those are over-represented in the sample as a whole.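 Single-concentration screen, 48 h exposure, 96-well plates. Endpoint: percent growth. Below 10 = active.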 Calls of active or inactive are those of the source.
Columns and labels:
Test in all cases: NCI-60 one-dose screen, 48 h (100 = growth as untreated, 0 = no growth, -100 = all killed)
Settings in all cases: 10 µM unless noted
[1] = system: SR leukemia
[2] = system: RPMI-8226 leukemia
[3] = system: OVCAR-8 ovarian
[4] = system: OVCAR-5 ovarian
[5] = system: OVCAR-4 ovarian
[6] = system: SK-OV-3 ovarian
[7] = system: IGROV1 ovarian
[8] = system: OVCAR-3 ovarian
[9] = system: HS 578T breast
[10] = system: NCI/ADR-RES ovarian
[11] = system: T-47D breast
[12] = system: BT-549 breast
[13] = system: MDA-MB-435 melanoma
[14] = system: SW-620 colon
[15] = system: MCF7 breast
[16] = system: HCT-116 colon
[17] = system: HCC-2998 colon
[18] = system: KM12 colon

Measured: growth

N/C(=N\c1nc2ccccc2s1)NC(=NC1CCCCC1)NC1CCCCC1
active: [1] 8.88% | [2] -30.4% | [3] 4.41% | [13] -33.7% | [14] 0.593% | [15] -42.4% | [16] 0.368% | [17] -88.6%
inactive: [4] 24.6% | [5] 26.7% | [6] 74.9% | [7] 14.4% | [8] 57.6% | [9] 37.8% | [10] 15% | [11] 13.2% | [12] 47.6%

CCOC(=O)C1=C(c2ccccc2)N=c2s/c(=C/c3ccc(Br)cc3)c(=O)n2C1c1ccc(O)cc1 (stereo not given)
inactive: [1] 54.8% | [2] 74.1% | [3] 89.2% | [4] 105% | [5] 75.1% | [6] 104% | [7] 93.1% | [8] 86.1% | [9] 84.4% | [10] 99.5% | [11] 69.7% | [12] 95.3% | [13] 96% | [14] 94.6% | [15] 77.1% | [16] 82.3% | [17] 105%

Cc1c2cc[nH]c(=O)c2c(C)c2c1[nH]c1ccc(OC(=O)c3ccccc3)cc12
active: [1] 4.29% | [6] 8.11%
inactive: [2] 40.2% | [3] 28.4% | [4] 53.1% | [5] 62.5% | [7] 30.6% | [8] 44.3% | [9] 19.3% | [10] 27.7% | [11] 10.3% | [12] 40.8% | [13] 28% | [14] 28% | [15] 20.3% | [16] 22.7% | [17] 57.7% | [18] 39%

O=C(Nc1ccccc1)c1sc(-c2ccccc2)cc1O
inactive: [1] 70.4% | [2] 74.4% | [3] 119% | [4] 94.2% | [5] 90.9% | [6] 106% | [7] 92.5% | [8] 84.1% | [9] 92% | [10] 93.4% | [11] 101% | [12] 95.8% | [13] 90% | [14] 102% | [15] 78.9% | [16] 96.5% | [17] 101% | [18] 85.1%

CC/C=C1/C(=O)C=C[C@@H]1C/C=C\CCCC(=O)OC
inactive: [3] 25.7% | [4] 112% | [5] 96.9% | [6] 117% | [7] 105% | [8] 51.4% | [9] 43% | [10] 57.7% | [11] 62.4% | [12] 16.6% | [14] 14.9% | [15] 15.6% | [17] 114% | [18] 17.1%
active: [1] 4.16% | [2] -5.45% | [13] 4.2% | [16] -59.6%

FC(F)(F)c1[nH]ncc1-c1nc2c(N3CCCCC3)cc3[nH]ncc3c2c2c1CCCC2
inactive: [5] 24.3% | [10] 44.8% | [13] 10.8% | [18] 11.1%
active: [1] -4.82% | [2] -6.13% | [3] 7.14% | [4] 6.62% | [6] -25% | [7] -8.41% | [8] -2.67% | [9] -11.8% | [11] -4.06% | [12] -52.7% | [14] 6.31% | [15] 3.33% | [16] 3.74% | [17] -8.43%

CCOC(=O)c1ccc2c(c1)c1c(C)c3ccncc3c(C)c1n2C
inactive: [1] 26.8% | [12] 21.1%
active: [2] -1.7% | [3] 3.64% | [4] -11% | [5] -12.8% | [6] 0.282% | [7] -25.5% | [8] -20.4% | [9] -4.98% | [10] -12.5% | [11] -3.13% | [13] 3.03% | [14] 0.329% | [15] 1.8% | [16] 0.263% | [17] 4.25% | [18] 0.78%

Cn1cc(-c2nonc2-c2c[nH]c3ccccc23)c2ccccc21
inactive: [1] 11.6% | [3] 16% | [4] 25.9% | [5] 30.5% | [6] 18.9% | [7] 24.4% | [11] 25.9% | [12] 18.7% | [14] 22.4% | [15] 14.3% | [17] 11.1%
active: [2] 8.96% | [8] -17.7% | [9] 6.76% | [10] 5.05% | [13] -45.3% | [16] 5.44%

O=C(Cn1nnc([N+](=O)[O-])n1)c1ccccc1
inactive: [1] 84.3% | [2] 40.6% | [3] 101% | [4] 114% | [5] 91.5% | [6] 99.8% | [7] 96.1% | [8] 100% | [9] 106% | [10] 98.4% | [11] 78.9% | [12] 113% | [13] 85.4% | [14] 91.1% | [15] 80.9% | [16] 60% | [17] 102% | [18] 95.9%

COc1ccc(Nc2ncccc2NC(=O)c2cn(Cc3cccc(Oc4ccccc4)c3)nn2)cc1OC
inactive: [1] 34.9% | [2] 73.2% | [3] 90.8% | [4] 111% | [5] 68.2% | [6] 93.5% | [7] 89.5% | [8] 73.3% | [9] 72.9% | [10] 77% | [11] 49.2% | [12] 73% | [14] 73% | [15] 48.5% | [16] 80.7% | [17] 88.1%
active: [13] 4.74%

Cc1cc(C)cc(Nc2ccc([N+](=O)[O-])c(NCCN3CCOCC3)n2)c1
inactive: [1] 17% | [2] 11.5% | [3] 20% | [4] 52.9% | [5] 52.6% | [6] 50.3% | [7] 23.5% | [9] 21.6% | [10] 18.1% | [11] 56.3% | [14] 31% | [15] 13.2%
active: [8] 2.95% | [12] 9.31% | [13] -30.1% | [16] 5.31% | [17] 9%

N#C/C(=C\c1ccc(Br)cc1)c1cc2ccccc2[nH]1
inactive: [1] 81.2% | [2] 78.9% | [3] 96.8% | [4] 93.9% | [5] 112% | [6] 81% | [7] 91.4% | [8] 107% | [9] 98.4% | [10] 98.7% | [11] 74.7% | [12] 97% | [13] 99.1% | [14] 93.4% | [15] 62.2% | [16] 84.7% | [17] 101% | [18] 90.7%

CS(=O)(=O)Nc1cc(-c2ccc3ncnc(Nc4ccc5c(cnn5Cc5cccnc5)c4)c3c2)cnc1Cl
active: [7] 3.96% | [9] -2.21% | [11] 0.364%
inactive: [1] 21.5% | [2] 54.7% | [3] 75.6% | [4] 49% | [5] 74.6% | [6] 58.4% | [8] 19.2% | [10] 93.2% | [12] 17.1% | [13] 53.9% | [14] 66.8% | [15] 15.2% | [16] 69.8% | [17] 65.7% | [18] 82.9%

NNC(=S)N/N=C/c1ccccn1
inactive: [2] 28.9% | [3] 20% | [4] 40.3% | [5] 29.2% | [6] 24.3% | [7] 40.2% | [8] 21.7% | [9] 31.8% | [10] 17.8% | [12] 55% | [13] 46.4% | [14] 51.3% | [15] 15.7% | [16] 19.8% | [17] 28.8%
active: [1] 5.56% | [11] 9.69%

COc1ccc(C2=C/C(=C\c3ccc(Cl)cc3)C(=O)N2/N=C/c2ccc(Cl)cc2)cc1
inactive: [1] 88.3% | [2] 101% | [3] 83.5% | [4] 103% | [5] 79.2% | [6] 88.6% | [7] 91.2% | [8] 99.6% | [9] 91.4% | [10] 104% | [11] 82.1% | [12] 101% | [13] 104% | [14] 98.9% | [15] 84.5% | [16] 109% | [17] 108% | [18] 90.2%

COc1cccc(OC)c1Oc1c(-c2nc3ccccc3s2)c(C)nn1-c1ccccc1
inactive: [2] 57.6% | [3] 72.2% | [4] 73.8% | [5] 63.4% | [6] 75.3% | [7] 46.5% | [8] 89.6% | [9] 78.3% | [10] 64.7% | [11] 42.1% | [12] 36.3% | [13] 88.1% | [14] 88% | [15] 82.1% | [16] 53.8% | [17] 81.9%
active: [1] 6.99%

CC(C)(C)C(=O)/C=C/c1ccc([N+](=O)[O-])cc1
inactive: [2] 23.5% | [3] 76.8% | [4] 108% | [5] 91.5% | [6] 98.7% | [7] 96% | [8] 84.9% | [9] 90.2% | [10] 60.2% | [11] 65.8% | [12] 78.5% | [13] 47.1% | [14] 20% | [16] 42.2% | [17] 119%
active: [1] 8.57% | [15] 8.67%

Oc1c(I)cc(-c2nc3ccccc3s2)cc1CN(Cc1ccccn1)Cc1ccccn1
inactive: [2] 15.2% | [3] 10.9% | [4] 49.7% | [5] 31.9% | [6] 18.5% | [8] 31.5% | [9] 46.8% | [11] 17% | [12] 22% | [13] 33.3% | [14] 21.3% | [15] 13.7% | [16] 16.1%
active: [1] 6.31% | [7] 5.99% | [10] -2.29% | [17] 9.25%
